# From publication PMC7862700, “An all-to-all approach to the identification of sequence-specific readers for epigenetic DNA modifications on cytosine”
# Columns and labels:
# Experiment in all cases: DAPPL (digital affinity profiling via proximity ligation, sequencing); 10 mM Tris-HCl pH 7.5, 50 mM NaCl, 1 mM DTT, 4% glycerol, room temperature, 30 min; GST-TFs on glutathione beads, 16-mer random dsDNA library, 0.1% formaldehyde crosslink after washing; high values mean tight binding
# Details in all cases: protein: recombinant; tags: N-terminal GST; dsDNA, one strand shown
# FLI1 = target: T1, FLI1 (Homo sapiens, UniProt Q01543 1-452)
# T1 sequence: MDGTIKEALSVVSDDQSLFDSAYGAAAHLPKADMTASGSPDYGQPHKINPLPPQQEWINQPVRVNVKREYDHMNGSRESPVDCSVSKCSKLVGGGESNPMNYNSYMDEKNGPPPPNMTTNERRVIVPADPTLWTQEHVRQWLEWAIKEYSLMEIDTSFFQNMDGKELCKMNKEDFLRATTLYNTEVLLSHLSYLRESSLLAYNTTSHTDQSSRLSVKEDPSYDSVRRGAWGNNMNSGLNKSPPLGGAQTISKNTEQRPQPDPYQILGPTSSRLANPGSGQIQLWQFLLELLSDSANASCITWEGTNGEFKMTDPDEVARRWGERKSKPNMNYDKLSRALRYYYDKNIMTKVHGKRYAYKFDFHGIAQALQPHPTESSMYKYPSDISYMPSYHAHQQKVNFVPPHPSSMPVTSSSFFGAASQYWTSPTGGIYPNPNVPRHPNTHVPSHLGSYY
# Summary of the method: (§1)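 Binding signal is each hexamer's read frequency for a factor divided by its frequency in the tag-only sample. The factors were GST-fused human transcription factors from yeast, captured on glutathione beads, DNA-barcoded and pooled with that sample. Pools were incubated with 200 nmole of a random double-stranded 16-mer DNA library in Tris/NaCl/DTT/glycerol buffer at room temperature for 30 min, then washed, crosslinked with 0.1% formaldehyde, proximity-ligated with BsaI/T4 ligase (1 h, 37 °C), PCR-amplified and sequenced on an Illumina NextSeq500.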
# ELK1 = target: T2, ELK1 (Homo sapiens, UniProt P19419 1-428)
# T2 sequence: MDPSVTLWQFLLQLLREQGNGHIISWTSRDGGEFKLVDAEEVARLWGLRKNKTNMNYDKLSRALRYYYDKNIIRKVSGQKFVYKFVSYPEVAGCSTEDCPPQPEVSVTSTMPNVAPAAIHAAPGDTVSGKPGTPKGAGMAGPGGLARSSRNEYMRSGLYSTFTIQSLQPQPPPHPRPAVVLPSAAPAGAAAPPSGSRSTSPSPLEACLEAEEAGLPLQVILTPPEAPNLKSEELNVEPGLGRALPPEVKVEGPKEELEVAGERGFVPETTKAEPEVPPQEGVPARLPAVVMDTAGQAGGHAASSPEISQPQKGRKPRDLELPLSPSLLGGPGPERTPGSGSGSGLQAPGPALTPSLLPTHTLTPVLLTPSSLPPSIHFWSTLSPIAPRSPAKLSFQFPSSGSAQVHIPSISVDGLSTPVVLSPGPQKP
# Summary of the method: as §1
# GABPA = target: T3, GABPA (Homo sapiens, UniProt Q06546 1-454)
# T3 sequence: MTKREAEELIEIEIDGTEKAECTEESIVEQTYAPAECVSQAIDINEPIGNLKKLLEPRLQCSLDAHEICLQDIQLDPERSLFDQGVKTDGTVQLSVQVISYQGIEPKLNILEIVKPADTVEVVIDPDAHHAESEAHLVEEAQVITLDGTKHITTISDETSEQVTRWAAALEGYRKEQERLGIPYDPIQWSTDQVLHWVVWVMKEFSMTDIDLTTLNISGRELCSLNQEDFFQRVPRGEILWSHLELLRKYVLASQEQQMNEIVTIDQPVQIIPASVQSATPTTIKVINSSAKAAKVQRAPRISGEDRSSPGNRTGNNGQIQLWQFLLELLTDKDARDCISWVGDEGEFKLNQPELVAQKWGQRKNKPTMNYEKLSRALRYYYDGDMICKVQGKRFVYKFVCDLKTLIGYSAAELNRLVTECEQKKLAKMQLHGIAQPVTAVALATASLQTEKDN
# Summary of the method: as §1
# ERG = target: T4, ERG (Homo sapiens, UniProt P11308 1-479)
# T4 sequence: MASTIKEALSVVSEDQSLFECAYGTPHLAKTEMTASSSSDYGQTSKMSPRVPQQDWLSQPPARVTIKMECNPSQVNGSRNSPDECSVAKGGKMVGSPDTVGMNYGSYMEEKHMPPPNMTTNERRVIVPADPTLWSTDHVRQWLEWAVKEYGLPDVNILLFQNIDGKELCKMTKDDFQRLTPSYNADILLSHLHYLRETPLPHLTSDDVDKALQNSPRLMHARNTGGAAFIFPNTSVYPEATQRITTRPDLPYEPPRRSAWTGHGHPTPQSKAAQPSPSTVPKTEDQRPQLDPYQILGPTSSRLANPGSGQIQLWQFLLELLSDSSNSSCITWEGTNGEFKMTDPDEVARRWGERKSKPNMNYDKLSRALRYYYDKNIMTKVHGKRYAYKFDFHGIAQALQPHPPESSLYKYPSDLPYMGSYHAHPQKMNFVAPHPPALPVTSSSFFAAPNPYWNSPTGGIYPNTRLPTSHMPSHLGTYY
# Summary of the method: as §1
# ELF1 = ELF1 (Homo sapiens, UniProt P32519 1-619)
# Summary of the method: as §1
# EHF = target: T5, EHF (Homo sapiens, UniProt Q9NZC4 1-300)
# T5 sequence: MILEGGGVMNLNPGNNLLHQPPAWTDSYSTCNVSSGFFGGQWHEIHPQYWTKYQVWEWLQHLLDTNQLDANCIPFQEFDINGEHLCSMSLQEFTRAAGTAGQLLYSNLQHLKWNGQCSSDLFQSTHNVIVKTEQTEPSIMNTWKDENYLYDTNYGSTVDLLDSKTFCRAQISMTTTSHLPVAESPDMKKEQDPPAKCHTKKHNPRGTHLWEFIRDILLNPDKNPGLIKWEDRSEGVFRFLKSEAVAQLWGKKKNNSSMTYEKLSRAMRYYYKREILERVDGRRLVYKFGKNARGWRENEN
# Summary of the method: as §1
# SPI1 = SPI1 (Homo sapiens, UniProt P17947 1-270)
# Summary of the method: as §1
# SPIB = SPIB (Homo sapiens, UniProt Q01892 1-262)
# Summary of the method: as §1
# ELK3 = target: T6, ELK3 (Homo sapiens, UniProt P41970 1-407)
# T6 sequence: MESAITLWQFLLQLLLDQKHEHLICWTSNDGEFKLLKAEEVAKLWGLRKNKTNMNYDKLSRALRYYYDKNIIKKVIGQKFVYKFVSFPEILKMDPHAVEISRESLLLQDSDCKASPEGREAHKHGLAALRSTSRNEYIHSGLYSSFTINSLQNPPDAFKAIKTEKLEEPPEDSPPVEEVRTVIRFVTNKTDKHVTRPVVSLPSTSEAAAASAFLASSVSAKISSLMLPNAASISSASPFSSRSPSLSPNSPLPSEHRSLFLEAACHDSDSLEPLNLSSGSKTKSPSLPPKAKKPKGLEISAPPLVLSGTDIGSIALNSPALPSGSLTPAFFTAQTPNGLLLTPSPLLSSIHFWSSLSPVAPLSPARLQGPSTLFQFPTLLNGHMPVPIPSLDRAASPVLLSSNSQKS
# Summary of the method: as §1
# Chain of SPIB (Q01892 whole entry): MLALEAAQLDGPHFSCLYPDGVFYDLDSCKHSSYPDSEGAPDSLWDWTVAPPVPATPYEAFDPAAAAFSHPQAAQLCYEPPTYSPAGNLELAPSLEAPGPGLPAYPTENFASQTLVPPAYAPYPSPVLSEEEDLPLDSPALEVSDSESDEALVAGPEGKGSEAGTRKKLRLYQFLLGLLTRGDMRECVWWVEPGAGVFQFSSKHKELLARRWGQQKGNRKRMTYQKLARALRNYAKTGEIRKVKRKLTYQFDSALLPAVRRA
# Chain of ELF1 (P32519 whole entry): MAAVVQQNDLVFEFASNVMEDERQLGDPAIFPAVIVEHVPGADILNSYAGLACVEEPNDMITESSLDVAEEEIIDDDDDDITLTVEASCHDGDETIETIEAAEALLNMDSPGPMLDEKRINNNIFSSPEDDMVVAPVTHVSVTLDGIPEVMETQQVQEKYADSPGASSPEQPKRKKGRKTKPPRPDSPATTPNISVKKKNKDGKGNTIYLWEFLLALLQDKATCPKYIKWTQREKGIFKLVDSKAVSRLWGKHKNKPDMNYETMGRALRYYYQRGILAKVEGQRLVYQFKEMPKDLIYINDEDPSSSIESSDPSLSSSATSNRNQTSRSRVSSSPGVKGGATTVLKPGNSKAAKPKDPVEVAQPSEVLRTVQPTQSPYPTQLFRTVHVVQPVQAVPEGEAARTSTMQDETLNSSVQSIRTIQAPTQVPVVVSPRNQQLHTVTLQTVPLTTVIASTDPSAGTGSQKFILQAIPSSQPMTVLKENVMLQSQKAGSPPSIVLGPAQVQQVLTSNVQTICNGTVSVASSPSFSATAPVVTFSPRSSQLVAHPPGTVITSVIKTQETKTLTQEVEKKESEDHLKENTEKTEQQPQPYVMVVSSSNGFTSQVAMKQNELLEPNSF
Sequence,binding signal (FLI1),binding signal (ELK1),binding signal (GABPA),binding signal (ERG),binding signal (ELF1),binding signal (EHF),binding signal (SPI1),binding signal (SPIB),binding signal (ELK3)
TCGCTT,"1.22 fold enrichment (6-mer frequency, TF over GST control)","1.3 fold enrichment (6-mer frequency, TF over GST control)","1.23 fold enrichment (6-mer frequency, TF over GST control)","1.18 fold enrichment (6-mer frequency, TF over GST control)","1.19 fold enrichment (6-mer frequency, TF over GST control)","1.2 fold enrichment (6-mer frequency, TF over GST control)","1.08 fold enrichment (6-mer frequency, TF over GST control)","1.38 fold enrichment (6-mer frequency, TF over GST control)","1.18 fold enrichment (6-mer frequency, TF over GST control)"
ATATTA,"1.08 fold enrichment (6-mer frequency, TF over GST control)","1.11 fold enrichment (6-mer frequency, TF over GST control)","1.12 fold enrichment (6-mer frequency, TF over GST control)","1.09 fold enrichment (6-mer frequency, TF over GST control)","1.16 fold enrichment (6-mer frequency, TF over GST control)","1.08 fold enrichment (6-mer frequency, TF over GST control)","1.03 fold enrichment (6-mer frequency, TF over GST control)","1.16 fold enrichment (6-mer frequency, TF over GST control)","1.13 fold enrichment (6-mer frequency, TF over GST control)"
GTTAAC,"1.04 fold enrichment (6-mer frequency, TF over GST control)","1.22 fold enrichment (6-mer frequency, TF over GST control)","1.13 fold enrichment (6-mer frequency, TF over GST control)","1.15 fold enrichment (6-mer frequency, TF over GST control)","1.14 fold enrichment (6-mer frequency, TF over GST control)","1.11 fold enrichment (6-mer frequency, TF over GST control)","1.15 fold enrichment (6-mer frequency, TF over GST control)","1.12 fold enrichment (6-mer frequency, TF over GST control)","1.23 fold enrichment (6-mer frequency, TF over GST control)"
GTTGCT,"1.34 fold enrichment (6-mer frequency, TF over GST control)","1.26 fold enrichment (6-mer frequency, TF over GST control)","1.25 fold enrichment (6-mer frequency, TF over GST control)","1.3 fold enrichment (6-mer frequency, TF over GST control)","1.31 fold enrichment (6-mer frequency, TF over GST control)","1.35 fold enrichment (6-mer frequency, TF over GST control)","1.34 fold enrichment (6-mer frequency, TF over GST control)","1.28 fold enrichment (6-mer frequency, TF over GST control)","1.25 fold enrichment (6-mer frequency, TF over GST control)"
CTACTG,"1.31 fold enrichment (6-mer frequency, TF over GST control)","1.28 fold enrichment (6-mer frequency, TF over GST control)","1.35 fold enrichment (6-mer frequency, TF over GST control)","1.22 fold enrichment (6-mer frequency, TF over GST control)","1.34 fold enrichment (6-mer frequency, TF over GST control)","1.33 fold enrichment (6-mer frequency, TF over GST control)","1.23 fold enrichment (6-mer frequency, TF over GST control)","1.05 fold enrichment (6-mer frequency, TF over GST control)","1.09 fold enrichment (6-mer frequency, TF over GST control)"
TCTTCG,"1.45 fold enrichment (6-mer frequency, TF over GST control)","1.49 fold enrichment (6-mer frequency, TF over GST control)","1.45 fold enrichment (6-mer frequency, TF over GST control)","1.41 fold enrichment (6-mer frequency, TF over GST control)","1.51 fold enrichment (6-mer frequency, TF over GST control)","1.31 fold enrichment (6-mer frequency, TF over GST control)","1.47 fold enrichment (6-mer frequency, TF over GST control)","1.57 fold enrichment (6-mer frequency, TF over GST control)","1.49 fold enrichment (6-mer frequency, TF over GST control)"
GGCTCT,"1.15 fold enrichment (6-mer frequency, TF over GST control)","1.23 fold enrichment (6-mer frequency, TF over GST control)","1.23 fold enrichment (6-mer frequency, TF over GST control)","1.26 fold enrichment (6-mer frequency, TF over GST control)","1.29 fold enrichment (6-mer frequency, TF over GST control)","1.27 fold enrichment (6-mer frequency, TF over GST control)","1.18 fold enrichment (6-mer frequency, TF over GST control)","1.26 fold enrichment (6-mer frequency, TF over GST control)","1.42 fold enrichment (6-mer frequency, TF over GST control)"
